Records with an inconclusive call do not appear. Calls of active or inactive are those of the source. Unless noted, calls come from the whole dose curve; as a rule, active = well fitted curve in either direction with a large enough effect (not every such curve was filed as active); inconclusive = small, poorly fitted or top-dose-only effect, or another doubt; inactive = flat fitted curve, though single readings scatter.
Legend:
[1] = biological target: Lysosomal acid glucosylceramidase (Homo sapiens) (UniProt P04062); assay: Glucocerebrosidase-p2 (AID 348; in the data active = potency below about 10 µM; note: potency is the fitted concentration of half-maximal effect); conditions: purified GBA, blue fluorogenic substrate, 40 min
How it was run: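 Compounds titrated from 0.6 nM upwards against 0.2 nM enzyme in pH 5.9 citric acid/KH2PO4, taurocholate, tween-20; blue fluorogenic substrate 80 uM, 40 min room temperature, stopped and read Ex 365/Em 440 for AC50.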

[2] = biological target: Glucocorticoid receptor (Homo sapiens) (UniProt P04150); assay: GR-GFP Redistribution (AID 450;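 active = compounds whose dose series gives a full or clear partial fitted curve of increased nuclear translocation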; note: potency is the fitted concentration of half-maximal effect); conditions: U2OS GR-GFP nuclear translocation, laser cytometry, 2 h
[3] = biological target: Glucocorticoid receptor (Homo sapiens) (UniProt P04150); assay: GR-EFC Redistribution (AID 451; calls by dose curve; note: potency is the fitted concentration of half-maximal effect); conditions: CHO-K1 GR-EFC translocation, beta-gal luminescence, 2 h
How it was run: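 CHO-K1 cells stably expressing nuclear-localized β-gal enzyme acceptor and GR fused C-terminally to the enzyme donor fragment; ligand-driven nuclear translocation restores β-gal by complementation. Compounds titrated up to 46 uM final, 2 h at 37 °C; luminescence read.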

[4] = biological target: Mitogen-activated protein kinase 10 (Mus musculus) (UniProt Q61831); assay: JNK3 AlphaScreen Assay (AID 530); conditions: JNK3 lysate, c-Jun phosphorylation; series mostly up to 57.1 µM;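 note: kinase came from lysate of stimulated human HepG2 cells; signal reports phosphorylation of biotinylated GST-cJun 1-79 at Ser73 with 10 µM ATP; % is set by controls: 0 for no effect and ±100 for the full control effect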
How it was run: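 JNK3 came from HepG2 lysates pre-activated with IL-1beta and TNF-alpha and phosphorylated biotinylated GST-cJun (1-79) at 10 uM ATP, pH 7.6, room temperature. Compounds were titrated. AlphaScreen signal used anti-phospho-cJun (Ser73) antibody.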

[5] = biological target: 3',5'-cyclic-AMP phosphodiesterase 4B (Homo sapiens) (UniProt Q07343); assay: qHTS Assay for Inhibitors of PDE-IV (AID 607; active = well fitted activation curve with a large enough effect in the main read-out, with a control signal flat, not every such curve was filed as active; note: % of control where 0% means no effect); conditions: HEK293 ACTOne CNG channel cells, membrane potential fluorescence; series mostly up to 22.9 µM
How it was run: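 ACTOne HEK293 cells carry a modified cAMP-gated CNG channel and express endogenous PDE4; plated 1000 cells/well, compounds up to 22.9 uM final. Membrane-potential dye fluorescence (ex 535/em 590) was read; parental cells received 10 uM forskolin + 100 uM RO 20-1724.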

[6] = qHTS Assay for Lipid Storage Modulators (AID 1519; calls by dose curve); conditions: Drosophila S3 cells, BODIPY lipid droplet/cell ratio, laser cytometry, cells loaded with oleic acid; for activity change, negative = inhibition: at 57.5 µM (top of the series)
How it was run: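 Cells seeded at 5,000 per well were treated with compounds over a concentration series and loaded with oleic acid (400 uM, as added). Lipid droplet fluorescence (488 nm excitation, 500-530 nm channel) was read by laser-scanning cytometry and normalized to 20 uM Triacsin C.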

[7] = Primary qHTS for small molecule stabilizers of the endoplasmic reticulum resident proteome: Secreted ER Calcium Modulated Protein (SERCaMP) assay (AID 1508630; active = well fitted curve in the direction sought with a large enough effect; an effect the other way counts as inactive or inconclusive; note: % is set by controls: 0 for no effect and ±100 for the full control effect); conditions: SH-SY5Y GLuc-SERCaMP (Gaussia luciferase released on ER calcium loss) secretion, thapsigargin, luminescence; series mostly up to 38.4 µM
How it was run: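 GLuc-SERCaMP-expressing SH-SY5Y cells, pretreated 16 h with compound, are challenged with thapsigargin to empty ER calcium stores; after 4 h, coelenterazine is added directly to the medium and luminescence is imaged.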

[8] = AP1 Signaling Pathway (AID 357); conditions: ME-180 AP-1-bla reporter, EGF-induced, beta-lactamase ratio, 5 h; at 7.69 µM (top of the series) unless noted; note: % is set by controls: 0 for no effect and ±100 for the full control effect
How it was run: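 Titration-series screen for positive or negative modulators of EC50 EGF-induced signaling in ME-180 cells carrying an AP-1-driven beta-lactamase reporter. After 5 hours at 37 degrees Celsius, CCF4 460nm/530nm emission ratio gave %Activity; AC50 values derived.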

[9] = biological target: Cytochrome P450 1A2 (Homo sapiens) (UniProt P05177); assay: p450-cyp1a2 (AID 410; calls by dose curve; note: potency is the fitted concentration of half-maximal effect;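 for activity change, negative = inhibition: -100% = full effect of reference inhibitor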); conditions: recombinant CYP1A2, luciferin-ME demethylation, luminescence; series mostly up to 57 µM
How it was run: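 Inhibition was calculated relative to 57 uM furafylline (full inhibition). The reaction used human CYP1A2 at 20nM with Luciferin-ME at its Km, 100uM, driven by an NADPH-regenerating system for 60 min at room temperature.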

[10] = NFAT Signaling Pathway (AID 444); conditions: Jurkat NFAT-bla M1, carbachol, beta-lactamase ratio, 5 h; at 7.69 µM (top of the series) unless noted;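 note: carbachol stimulus at about its EC50 of 1 µM final; % is set by controls: 0 for no effect and ±100 for the full control effect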
How it was run: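 Jurkat cells carrying an NFAT-driven β-lactamase reporter and co-transfected muscarinic M1 receptor were treated with compound plus carbachol (1 uM final, an EC50 level) for 5 h at 37 °C. CCF4 loading followed for 1 h at RT; 460/530 nm ratio gave %activity.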

[11] = Stat Signaling Pathway (AID 446); conditions: ME-180 SIE beta-lactamase reporter, IL-6 stimulated, 5 h; at 7.69 µM (top of the series) unless noted
How it was run: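 ME-180 SIE-bla cells; overnight plating; cpd + IL-6 40 pM, 5 h, 37 C; LiveBLAzer 2.5 h RT; 460/530 nm emission ratio. Normalized to 300 pM IL-6 and 125 nM JAK inhibitor controls.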

[12] = biological target: Cytochrome P450 3A4 (Homo sapiens) (UniProt P08684); assay: qHTS Assay for Activators of Cytochrome P450 3A4 (AID 885; active = well fitted curve in the direction sought with a large enough effect; an effect the other way counts as inactive or inconclusive; note: nearly all actives have a fitted effect of over 65% in size); conditions: recombinant CYP3A4, Luciferin-PPXE luminescence, 60 min; series mostly up to 57.1 µM
How it was run: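 20nM CYP3A4 + 25uM Luciferin-PPXE (=KM), 200mM KPO4; cpd 10 min RT; NADPH regen, 60 min RT; stop w/ detection buffer, 20 min; luminescence. Normalized to 57 uM ketoconazole.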

[13] = biological target: Cytochrome P450 3A4 (Homo sapiens) (UniProt P08684); assay: qHTS Assay for Inhibitors and Substrates of Cytochrome P450 3A4 (AID 884; active = well fitted curve in the direction sought with a large enough effect; an effect the other way counts as inactive or inconclusive; note: potency is the fitted concentration of half-maximal effect; nearly all actives have a fitted effect of over 50% in size); conditions: recombinant CYP3A4, Luciferin-PPXE luminescence; series mostly up to 57.1 µM
How it was run: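 20 nM human CYP3A4 with 25 uM Luciferin-PPXE (at KM) in 200 mM KPO4, preincubated 10 min with compound; NADPH regeneration started a 60 min RT reaction. Luciferin detected by luminescence, normalized to 57 uM ketoconazole as full inhibition.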

[14] = qHTS Assay for Identification of Small Molecule Agonists for Hypoxia Response Element Signaling Pathway (AID 914; active = well fitted activation curve with a large enough effect in the signal ratio, with a control signal flat, not every such curve was filed as active; the % refers to the signal ratio; note: potency is the fitted concentration of half-maximal effect; for activation: % of control where 0% means no effect); conditions: ME-180 (cervical carcinoma) HRE-bla reporter, beta-lactamase ratio, CoCl2, 17 h; activation: stronger effect = higher value
How it was run: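 AC50 values come from titration-series %Activity, taken as the 460/530nm ratio of CCF4 fluorescence (excitation 405nm). CellSensor HRE-bla ME-180 cells were treated 17 hours at 37 C with compound plus an EC50 level of CoCl2.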

[15] = Confirmation and Secondary Assay for Modulators of Hemoglobin Beta Chain Splicing at IVS2 705 locus (AID 930; active = well fitted curve in the direction sought with a large enough effect; an effect the other way counts as inactive or inconclusive;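 note: HeLa cells stably expressing the EGFP-705 splicing reporter; % of control where 0% means no effect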); conditions: HeLa EGFP-705 splicing reporter, GFP fluorescence, 48 h; series mostly up to 38.3 µM
How it was run: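 Restored EGFP fluorescence after 2-day compound exposure reports splicing correction in IVS2-705 EGFP reporter HeLa cells; positive control was 500 nM splice-blocking PNA oligo. Signal measured as well total peak GFP intensity (488 nm excitation).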

[16] = biological target: Ubiquitin carboxyl-terminal hydrolase 1 (Homo sapiens) (UniProt O94782); assay: Inhibitors of USP1/UAF1: Pilot qHTS (AID 504865; active = well fitted curve in the direction sought with a large enough effect; an effect the other way counts as inactive or inconclusive;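 note: rhodamine fluorescence freed from ubiquitin-rhodamine substrate followed over time; top concentration of the series differs between compounds; % is set by controls: 0 for no effect and ±100 for the full control effect; nearly all actives have a fitted effect of over 35% in size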); conditions: purified USP1/UAF1, Ub-rhodamine cleavage fluorescence; series mostly up to 54.9 µM
How it was run: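 Deubiquitinase activity followed as kinetic rhodamine fluorescence release from 150 nM Ub-Rho. 1 nM USP1/UAF1 with compound, after 15 min room-temperature preincubation, in HEPES pH 7.8 buffer containing TCEP, EDTA, BSA and Tween-20.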

[17] = Confirmation and Secondary Assay for Modulators of Hemoglobin Beta Chain Splicing at IVS2 654 locus (AID 910; active = well fitted curve in the direction sought with a large enough effect; an effect the other way counts as inactive or inconclusive;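 note: per-well total GFP intensity by laser scanning cytometry after 2-day treatment; % of control where 0% means no effect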); conditions: HeLa EGFP-654 splicing reporter, GFP fluorescence, 48 h; series mostly up to 38.3 µM
How it was run: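 HeLa cells stably carrying EGFP interrupted by mutant beta-globin IVS2-654 intron (CMV-driven) were treated with compound for 2 days at 37C; corrected splicing was scored as total peak GFP intensity per well (488 nm excitation, 500-520 nm emission).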

[18] = measured here: cell count channel max response
[19] = measured here: lipid channel max response

Chain of Glucocorticoid receptor (Homo sapiens) (P04150 whole entry, looked up, the tested form may be a part): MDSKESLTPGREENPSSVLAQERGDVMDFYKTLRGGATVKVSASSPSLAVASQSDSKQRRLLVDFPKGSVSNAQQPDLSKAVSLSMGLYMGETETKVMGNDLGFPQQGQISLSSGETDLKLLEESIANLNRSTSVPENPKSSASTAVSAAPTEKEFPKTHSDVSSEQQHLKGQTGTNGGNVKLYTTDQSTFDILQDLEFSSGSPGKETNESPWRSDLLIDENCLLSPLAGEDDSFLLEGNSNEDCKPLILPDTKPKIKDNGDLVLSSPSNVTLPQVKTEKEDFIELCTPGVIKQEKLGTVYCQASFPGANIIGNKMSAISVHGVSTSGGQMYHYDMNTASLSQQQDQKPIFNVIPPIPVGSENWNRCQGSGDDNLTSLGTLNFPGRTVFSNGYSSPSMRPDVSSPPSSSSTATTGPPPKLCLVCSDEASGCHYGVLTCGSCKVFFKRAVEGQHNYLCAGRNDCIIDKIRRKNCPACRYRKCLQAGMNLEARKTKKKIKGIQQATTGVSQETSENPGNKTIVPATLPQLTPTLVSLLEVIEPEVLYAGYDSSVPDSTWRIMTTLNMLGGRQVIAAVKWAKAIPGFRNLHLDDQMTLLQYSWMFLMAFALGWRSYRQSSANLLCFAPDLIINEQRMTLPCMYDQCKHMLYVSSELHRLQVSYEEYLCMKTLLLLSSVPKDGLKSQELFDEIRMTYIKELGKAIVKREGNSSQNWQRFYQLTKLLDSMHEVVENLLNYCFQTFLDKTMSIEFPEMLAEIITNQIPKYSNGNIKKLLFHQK
Chain of Cytochrome P450 1A2 (Homo sapiens) (P05177 whole entry, looked up): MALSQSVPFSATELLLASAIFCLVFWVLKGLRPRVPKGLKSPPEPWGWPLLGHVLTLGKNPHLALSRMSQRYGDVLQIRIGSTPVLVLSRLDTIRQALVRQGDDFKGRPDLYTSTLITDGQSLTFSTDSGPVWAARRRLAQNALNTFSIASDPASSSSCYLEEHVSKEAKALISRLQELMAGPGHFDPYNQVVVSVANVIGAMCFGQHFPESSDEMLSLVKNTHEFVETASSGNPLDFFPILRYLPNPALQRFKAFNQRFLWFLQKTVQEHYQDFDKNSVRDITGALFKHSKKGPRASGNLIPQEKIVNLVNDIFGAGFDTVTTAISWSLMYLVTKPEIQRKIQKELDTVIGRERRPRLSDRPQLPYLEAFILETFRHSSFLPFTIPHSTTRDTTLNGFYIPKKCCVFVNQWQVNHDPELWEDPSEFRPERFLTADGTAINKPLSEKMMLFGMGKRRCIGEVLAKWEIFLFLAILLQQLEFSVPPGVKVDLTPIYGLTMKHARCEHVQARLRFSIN
Chain of Cytochrome P450 3A4 (Homo sapiens) (P08684 whole entry, looked up): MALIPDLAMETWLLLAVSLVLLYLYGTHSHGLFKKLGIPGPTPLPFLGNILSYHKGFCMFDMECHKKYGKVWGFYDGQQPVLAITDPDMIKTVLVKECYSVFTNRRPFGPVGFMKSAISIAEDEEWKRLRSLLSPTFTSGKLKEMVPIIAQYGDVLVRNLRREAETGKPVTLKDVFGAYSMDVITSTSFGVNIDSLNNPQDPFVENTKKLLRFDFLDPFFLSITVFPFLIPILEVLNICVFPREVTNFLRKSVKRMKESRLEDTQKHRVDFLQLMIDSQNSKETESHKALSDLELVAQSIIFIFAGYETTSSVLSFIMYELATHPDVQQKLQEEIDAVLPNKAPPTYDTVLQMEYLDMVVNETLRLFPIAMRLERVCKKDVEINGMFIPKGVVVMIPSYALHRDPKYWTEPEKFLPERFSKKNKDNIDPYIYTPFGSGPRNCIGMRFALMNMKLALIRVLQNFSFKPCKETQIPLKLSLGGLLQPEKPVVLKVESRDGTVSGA
Chain of 3',5'-cyclic-AMP phosphodiesterase 4B (Homo sapiens) (Q07343 whole entry, looked up): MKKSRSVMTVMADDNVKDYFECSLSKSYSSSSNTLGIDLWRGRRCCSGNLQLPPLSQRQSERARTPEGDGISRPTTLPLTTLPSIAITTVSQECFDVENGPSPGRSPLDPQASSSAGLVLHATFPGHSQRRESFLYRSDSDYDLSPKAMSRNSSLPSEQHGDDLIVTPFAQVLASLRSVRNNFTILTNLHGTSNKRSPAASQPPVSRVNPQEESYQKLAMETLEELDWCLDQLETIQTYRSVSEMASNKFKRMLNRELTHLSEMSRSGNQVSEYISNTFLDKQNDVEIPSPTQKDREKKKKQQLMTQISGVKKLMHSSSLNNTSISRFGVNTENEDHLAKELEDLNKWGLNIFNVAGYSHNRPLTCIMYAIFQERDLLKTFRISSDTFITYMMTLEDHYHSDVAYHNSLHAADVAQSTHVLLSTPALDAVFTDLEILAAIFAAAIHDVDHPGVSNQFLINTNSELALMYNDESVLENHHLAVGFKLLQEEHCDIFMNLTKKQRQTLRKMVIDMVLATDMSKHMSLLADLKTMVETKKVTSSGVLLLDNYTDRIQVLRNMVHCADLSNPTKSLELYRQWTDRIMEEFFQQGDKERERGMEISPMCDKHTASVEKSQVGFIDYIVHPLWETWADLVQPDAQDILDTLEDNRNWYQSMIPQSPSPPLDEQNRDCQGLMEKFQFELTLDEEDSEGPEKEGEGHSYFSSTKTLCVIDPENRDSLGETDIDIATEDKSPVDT
Chain of Lysosomal acid glucosylceramidase (Homo sapiens) (P04062 whole entry, looked up): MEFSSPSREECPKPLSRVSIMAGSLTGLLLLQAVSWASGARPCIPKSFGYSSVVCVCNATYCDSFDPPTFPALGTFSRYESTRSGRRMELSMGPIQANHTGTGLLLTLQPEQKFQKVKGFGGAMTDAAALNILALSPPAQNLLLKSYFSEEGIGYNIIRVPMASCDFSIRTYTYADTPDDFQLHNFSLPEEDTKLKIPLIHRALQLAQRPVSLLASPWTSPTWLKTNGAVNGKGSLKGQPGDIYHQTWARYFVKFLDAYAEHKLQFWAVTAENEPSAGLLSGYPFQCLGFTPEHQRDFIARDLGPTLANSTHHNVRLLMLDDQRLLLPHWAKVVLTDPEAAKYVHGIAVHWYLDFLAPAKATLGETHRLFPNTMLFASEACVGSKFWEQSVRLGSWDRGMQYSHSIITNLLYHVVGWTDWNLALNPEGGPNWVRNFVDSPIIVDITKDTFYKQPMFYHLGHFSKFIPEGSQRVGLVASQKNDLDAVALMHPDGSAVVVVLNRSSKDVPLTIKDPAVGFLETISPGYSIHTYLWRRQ
Chain of Ubiquitin carboxyl-terminal hydrolase 1 (Homo sapiens) (O94782 whole entry, looked up): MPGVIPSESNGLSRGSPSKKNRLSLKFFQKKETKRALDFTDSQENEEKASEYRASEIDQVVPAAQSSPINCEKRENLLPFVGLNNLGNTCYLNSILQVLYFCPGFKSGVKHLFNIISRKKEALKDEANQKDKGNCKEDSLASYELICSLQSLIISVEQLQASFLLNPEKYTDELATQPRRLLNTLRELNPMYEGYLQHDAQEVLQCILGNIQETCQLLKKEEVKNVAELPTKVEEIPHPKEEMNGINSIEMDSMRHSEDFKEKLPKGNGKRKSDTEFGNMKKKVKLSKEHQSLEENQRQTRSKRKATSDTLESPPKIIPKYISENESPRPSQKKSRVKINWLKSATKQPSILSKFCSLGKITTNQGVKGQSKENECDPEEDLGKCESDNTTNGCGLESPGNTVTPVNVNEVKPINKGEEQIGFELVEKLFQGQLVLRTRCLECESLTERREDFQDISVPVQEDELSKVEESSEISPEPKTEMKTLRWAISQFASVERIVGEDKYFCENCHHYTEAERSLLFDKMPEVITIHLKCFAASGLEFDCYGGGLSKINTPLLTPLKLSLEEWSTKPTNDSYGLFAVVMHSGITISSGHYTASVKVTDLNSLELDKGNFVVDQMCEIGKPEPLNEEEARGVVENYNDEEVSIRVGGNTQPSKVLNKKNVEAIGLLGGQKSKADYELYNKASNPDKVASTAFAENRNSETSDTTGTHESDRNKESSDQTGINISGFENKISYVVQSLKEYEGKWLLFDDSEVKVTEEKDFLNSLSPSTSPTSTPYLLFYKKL

N#CCCn1c(=O)c(-c2cccs2)nc2cnc(N3CCNCC3)nc21
9.49%: max response [6, 19]
inactive: Potency [1] > 11.4 µM | Potency [2] > 9.22 µM | Potency [3] > 46 µM | Potency [4] | Potency [5] | activity change, negative = inhibition [6] -0.055% | outcome [7]
5.4%: max response [6, 18]

N#Cc1cccc(NC(=O)N2CC[C@@]3(CCCN(C(=O)c4ccco4)C3)C2)c1
inactive: activity change, negative = inhibition [8] -2.67% | Potency [9] | activity change, negative = inhibition [10] 3.83% | activity, negative = inhibition [11] -1.84% | Potency [3] > 46 µM | Potency [4] | Potency [5] | Potency [12] | activity change, negative = inhibition [6] 6.04% | outcome [7]
4.12%: max response [6, 18]
14%: max response [6, 19]

CS(=O)(=O)Nc1cccc(-c2nccc(-n3ccnc3)n2)c1
5%: max response [6, 19]
active: Potency [9] 0.2 µM | Potency [13] 1.58 µM
inactive: activity change, negative = inhibition [8] -9.45% | activity change, negative = inhibition [10] -0.156% | activity, negative = inhibition [11] 0.985% | Potency [2] > 46 µM | Potency [3] > 46 µM | Potency [4] | Potency [5] | Potency [12] | activation [14] -11.9% | outcome [15] | activity change, negative = inhibition [6] 2.72% | Potency [16] | outcome [7]
1.42%: max response [6, 18]

CC(=O)N1CCC2(CC1)CN(Cc1ccc(C#N)cc1)C2
inactive: Potency [1] > 11.4 µM | activity change, negative = inhibition [10] 0.883% | Potency [3] > 46 µM | Potency [4] | Potency [5] | activity change, negative = inhibition [6] -1.35% | outcome [7]
-0.767%: max response [6, 18]
-0.217%: max response [6, 19]

Cc1noc(C)c1-c1nc(N2CCOCC2)c2ccccc2n1
inactive: activity change, negative = inhibition [8] -9.5% | activity change, negative = inhibition [10] 16.1% | activity, negative = inhibition [11] 19.8% | Potency [2] > 46 µM | Potency [3] > 46 µM | Potency [4] | Potency [5] | Potency [12] | Potency [17] | outcome [15] | activity change, negative = inhibition [6] 2.85% | outcome [7]
6.88%: max response [6, 18]
9.54%: max response [6, 19]
active: Potency [9] 0.316 µM | Potency [13] 6.31 µM

O=c1c(-c2ccc(F)cc2)nc2cnc(N3CCOCC3)nc2n1-c1ccccc1
7.89%: max response [6, 18]
5.39%: max response [6, 19]
inactive: Potency [1] > 11.4 µM | Potency [2] > 9.22 µM | Potency [3] > 46 µM | Potency [4] | activity change, negative = inhibition [6] -4.64% | outcome [7]
active: Potency [14] 1.26 µM

N#Cc1cccc(NC(=O)N2CCCC3(CCN(S(=O)(=O)c4ccccc4)CC3)C2)c1
inactive: Potency [1] > 11.4 µM | activity, negative = inhibition [11] -2.4% | Potency [3] > 46 µM | Potency [4] | Potency [5] | activity change, negative = inhibition [6] -3.45% | outcome [7]
1.48%: max response [6, 18]
-1.95%: max response [6, 19]

— PubChem BioAssay (NCATS)
